# Results published in ChEMBL document CHEMBL4513146, “CO-ADD screening of Karazin Kharkiv National University (Ukraine) compounds”.
# Potency and affinity values are given separately.
# Tested on: Cryptococcus neoformans
# Conditions: Concentration 32 ug.mL-1; ASSAY_TEST Inhibition of Fungal Growth; detection method Resazurin; Absorption (OD600-OD570); plate type 384well; NBS; CORNING #3640
row,SMILES,Inhibition [%]
1,CSc1cccc(NC(=O)Cn2nc3c(SCc4ccc(Cl)cc4)nccn3c2=O)c1,-40.36
2,Cc1ccc(-n2ccn3c(=O)n(Cc4cccc(Cl)c4)nc3c2=O)cc1C,-13.91
3,COc1ccccc1NC(=O)Cn1c(=O)c2nnc(C(C)C)n2c2ccccc21,-9.5
4,Cc1cccc(C)c1NC(=O)CSc1nnc2c3cc(-c4ccc(F)cc4)nn3ccn12,-11.19
5,CCc1ccc(N(Cc2ccc(C)cc2)S(=O)(=O)c2cccn3c(CC)nnc23)cc1,-7.79
6,Cc1ccc(Cn2nc3c(=O)n(-c4cccc(F)c4)ccn3c2=O)cc1,-10.74
7,Cc1ccc(NC(=O)Cn2nc3ccc(SC(C)(C)C)nn3c2=O)c(Cl)c1,-20.56
8,Cc1ccc(Cl)cc1NC(=O)Cn1nc2c(N3CCOCC3)nc3ccccc3n2c1=O,-17.81
9,COc1cccc(Oc2nccn3c(=O)n(CC(=O)Nc4ccc(OC)c(Cl)c4)nc23)c1,-8.33
10,O=C(Cn1nc2ccc(Sc3cccc(F)c3)nn2c1=O)Nc1cccc(C(F)(F)F)c1,-9.77
11,CCc1nnc2c(=O)n(CC(=O)Nc3ccc(C#N)cc3)c3ccccc3n12,-24.76
12,COc1cccc(Oc2nccn3c(=O)n(CC(=O)Nc4ccccc4C(F)(F)F)nc23)c1,-10.15
13,Cc1nnc2c(SCC(=O)Nc3ccc(C#N)cc3)nc3ccccc3n12,-16.12
14,CC(C)c1ccc(N(Cc2cc(F)cc(F)c2)S(=O)(=O)c2cccn3cnnc23)cc1,-6.06
15,COc1ccc(NC(=O)Cn2nc3ccc(SCc4ccc(Cl)cc4)nn3c2=O)cc1Cl,-13.55
16,Cc1ccc(-c2ccc3nn(CC(=O)Nc4ccc(C#N)cc4)c(=O)n3n2)cc1C,-12.02
17,Cc1ccc(NC(=O)Cn2nc3c(Oc4ccccc4)nccn3c2=O)c(Br)c1,-6.15
18,O=c1c2nnc(SCc3ccc(F)cc3)n2ccn1-c1ccc(Br)cc1,-8.82
19,CCCCOc1ccc(-c2cc3c4nnc(SCC(=O)Nc5ccccc5F)n4ccn3n2)cc1,-10.98
20,CCCCc1ccc(NC(=O)Cn2nc3c(Sc4ccccc4CC)nccn3c2=O)cc1,-8.24

row,SMILES,Inhibition [%]
1,CC(C)CCn1c(=O)c2ccc(C(=O)NC3CCCC3)cc2n2c(=O)n(CC#N)nc12,-21.13
2,Cc1ccc(NC(=O)Cn2c(=O)c3nnc(C)n3c3ccccc32)cc1C,-4.45
3,CCc1ccc(N(Cc2ccccc2)S(=O)(=O)c2cccn3c(CC)nnc23)cc1,-8.52
4,O=c1c2sccc2n2c(=O)n(Cc3ccc(F)cc3)nc2n1CCc1ccccc1,-5
5,Cc1cccc(NC(=O)Cn2nc3c(SCc4ccc(Cl)cc4)nccn3c2=O)c1C,-31.05
6,CCOc1ccc(-n2ccn3c(SCC(=O)Nc4ccc(C)cc4Cl)nnc3c2=O)cc1,-6.58
7,Cc1ccc(Nc2cc(C)n3c(=O)n(Cc4cc(=O)n5ccccc5n4)nc3n2)cc1F,-5.54
8,COc1cccc(NC(=O)Cn2nc3ccc(SCc4ccc(Cl)cc4)nn3c2=O)c1,-15.62
9,Cc1ccc(NC(=O)Cn2nc3ccc(SC(C)(C)C)nn3c2=O)cc1C,-7.37
10,O=C(CSc1nnc2c(=O)n(-c3ccccc3)ccn12)c1ccc(F)cc1,-7.83
11,O=C(Cn1nc2c(N3CCOCC3)nccn2c1=O)Nc1ccc2c(c1)OCO2,-14.42
12,O=C(Cn1nc2c(N3CCN(c4ccccc4)CC3)nccn2c1=O)Nc1ccc2c(c1)OCO2,-7.4
13,CCc1nnc2c(S(=O)(=O)N(Cc3ccc(F)cc3)c3ccc(Cl)cc3)cccn12,-6.36
14,COc1ccc(CNC(=O)Cn2nc3c4cc(-c5ccc(Cl)cc5)nn4ccn3c2=O)cc1,-27.86
15,COc1ccc(Cl)cc1NC(=O)Cn1nc2c(Sc3ccc(C)cc3C)nccn2c1=O,-21.72
16,O=C(CSc1nnc2c(=O)n(-c3cccc(F)c3)ccn12)c1ccc(F)cc1,-7.94
17,CCOc1ccc(-n2ccn3c(SCC(=O)c4ccc(OC)c(OC)c4)nnc3c2=O)cc1,-6.73
18,CC(C)c1nnc2c(SCC(=O)Nc3ccc(Br)cc3)nc3ccccc3n12,0.69
19,CC(C)CCNC(=O)CSc1nnc2c3cc(-c4ccccc4)nn3ccn12,-17.81
